# Measured values as given in article PMC8384837, “Expanding the binding specificity for RNA recognition by a PUF domain”.
# Tests used:
# Assay in all cases: yeast three-hybrid, YBZ-1, SC-Leu-His + 0.5 mM 3-AT, 4 days
# Settings in all cases: tags: N-Gal4 AD-HA kept; label: inside an RPR1-promoter hybrid RNA with tandem MS2 sites; ssRNA
# PUM1 PUF domain R5-QVR = PUM1 PUF domain R5-QVR (Homo sapiens, UniProt Q14671 828-1176, C1007Q;R1008V;Q1011R)
# In short: (§1)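 Matching RNA elements and Pumilio-1 PUF domain libraries, randomized at the three base-contacting residues of every repeat, were co-expressed from a centromeric plasmid in strain YBZ-1 (LexA–MS2 coat fusion, HIS3 reporter). The repeat regions were PCR-amplified and Illumina-sequenced from cells grown four days on SC-Leu (input) or SC-Leu-His + 0.5 mM 3-AT (selection). The interaction score is the log change in variant frequency from input to selection. It is computed in log2, with a pseudocount of 1 for absent variants.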
# PUM1 PUF domain R5-GRP = PUM1 PUF domain R5-GRP (Homo sapiens, UniProt Q14671 828-1176, C1007G;Q1011P)
# In short: as §1
# PUM1 PUF domain R4-CPC = PUM1 PUF domain R4-CPC (Homo sapiens, UniProt Q14671 828-1176, N971C;H972P;Q975C)
# In short: as §1
# PUM1 PUF domain R4-CNC = PUM1 PUF domain R4-CNC (Homo sapiens, UniProt Q14671 828-1176, N971C;H972N;Q975C)
# In short: as §1
# PUM1 PUF domain R1-SGR = PUM1 PUF domain R1-SGR (Homo sapiens, UniProt Q14671 828-1176, R864G;Q867R)
# In short: as §1
# PUM1 PUF domain R7-KRQ = PUM1 PUF domain R7-KRQ (Homo sapiens, UniProt Q14671 828-1176, S1079K;N1080R;E1083Q)
# In short: as §1
# PUM1 PUF domain R7-HHP = PUM1 PUF domain R7-HHP (Homo sapiens, UniProt Q14671 828-1176, S1079H;N1080H;E1083P)
# In short: as §1
# PUM1 PUF domain R3-FSG = PUM1 PUF domain R3-FSG (Homo sapiens, UniProt Q14671 828-1176, C935F;R936S;Q939G)
# In short: as §1
# PUM1 PUF domain R3-CYF = PUM1 PUF domain R3-CYF (Homo sapiens, UniProt Q14671 828-1176, R936Y;Q939F)
# In short: as §1
# PUM1 PUF domain R8-RHP = PUM1 PUF domain R8-RHP (Homo sapiens, UniProt Q14671 828-1176, N1122R;Y1123H;Q1126P)
# In short: as §1
# PUM1 PUF domain R5-GRP, sequence (Q14671 828-1176 C1007G/Q1011P): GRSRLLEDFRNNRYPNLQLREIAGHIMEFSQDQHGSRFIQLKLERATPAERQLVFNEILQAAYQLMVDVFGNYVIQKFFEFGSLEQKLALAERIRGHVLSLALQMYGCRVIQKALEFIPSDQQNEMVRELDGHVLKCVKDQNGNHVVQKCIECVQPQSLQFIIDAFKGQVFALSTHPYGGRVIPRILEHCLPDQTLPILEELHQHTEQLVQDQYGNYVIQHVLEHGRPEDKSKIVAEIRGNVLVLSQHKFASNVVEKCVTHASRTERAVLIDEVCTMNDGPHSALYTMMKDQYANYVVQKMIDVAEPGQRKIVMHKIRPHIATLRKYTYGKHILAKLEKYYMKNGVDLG
# PUM1 PUF domain R8-RHP, sequence (Q14671 828-1176 N1122R/Y1123H/Q1126P): as the sequence (Q14671 828-1176 C1007G/Q1011P) above, with G180C, P184Q, N295R, Y296H, Q299P counted along it
# PUM1 PUF domain R7-HHP, sequence (Q14671 828-1176 S1079H/N1080H/E1083P): as the sequence (Q14671 828-1176 C1007G/Q1011P) above, with G180C, P184Q, S252H, N253H, E256P counted along it
# PUM1 PUF domain R4-CPC, sequence (Q14671 828-1176 N971C/H972P/Q975C): as the sequence (Q14671 828-1176 C1007G/Q1011P) above, with N144C, H145P, Q148C, G180C, P184Q counted along it
# PUM1 PUF domain R7-KRQ, sequence (Q14671 828-1176 S1079K/N1080R/E1083Q): as the sequence (Q14671 828-1176 C1007G/Q1011P) above, with G180C, P184Q, S252K, N253R, E256Q counted along it
# PUM1 PUF domain R4-CNC, sequence (Q14671 828-1176 N971C/H972N/Q975C): as the sequence (Q14671 828-1176 C1007G/Q1011P) above, with N144C, H145N, Q148C, G180C, P184Q counted along it
# PUM1 PUF domain R3-CYF, sequence (Q14671 828-1176 R936Y/Q939F): as the sequence (Q14671 828-1176 C1007G/Q1011P) above, with R109Y, Q112F, G180C, P184Q counted along it
# PUM1 PUF domain R1-SGR, sequence (Q14671 828-1176 R864G/Q867R): as the sequence (Q14671 828-1176 C1007G/Q1011P) above, with R37G, Q40R, G180C, P184Q counted along it
# PUM1 PUF domain R3-FSG, sequence (Q14671 828-1176 C935F/R936S/Q939G): as the sequence (Q14671 828-1176 C1007G/Q1011P) above, with C108F, R109S, Q112G, G180C, P184Q counted along it
# PUM1 PUF domain R5-QVR, sequence (Q14671 828-1176 C1007Q/R1008V/Q1011R): as the sequence (Q14671 828-1176 C1007G/Q1011P) above, with G180Q, R181V, P184R counted along it
sequence,measurement,setting,value
GGCUAGAACUAGUGGAUCCCCCGGCGCCCGGCGGCUCGAGCCCGGGUAAGUGUCAAUAGUCUGCAUGCCGCCGGGCGCCAUGCCUGCAGGUCGACUCUAGAAAACAUG,binding signal,PUM1 PUF domain R5-QVR,3.01 log2 enrichment (interaction score)
GGCUAGAACUAGUGGAUCCCCCGGCGCCCGGCGGCUCGAGCCCGGGUAAGUGUGAAUAGUCUGCAUGCCGCCGGGCGCCAUGCCUGCAGGUCGACUCUAGAAAACAUG,binding signal,PUM1 PUF domain R5-GRP,1.44 log2 enrichment (interaction score)
GGCUAGAACUAGUGGAUCCCCCGGCGCCCGGCGGCUCGAGCCCGGGUAAGUGUACAUAGUCUGCAUGCCGCCGGGCGCCAUGCCUGCAGGUCGACUCUAGAAAACAUG,binding signal,PUM1 PUF domain R4-CPC,2.9 log2 enrichment (interaction score)
GGCUAGAACUAGUGGAUCCCCCGGCGCCCGGCGGCUCGAGCCCGGGUAAGUGUAUAUAGUCUGCAUGCCGCCGGGCGCCAUGCCUGCAGGUCGACUCUAGAAAACAUG,binding signal,PUM1 PUF domain R4-CNC,3.13 log2 enrichment (interaction score)
GGCUAGAACUAGUGGAUCCCCCGGCGCCCGGCGGCUCGAGCCCGGGUAAGUGUAAAUCGUCUGCAUGCCGCCGGGCGCCAUGCCUGCAGGUCGACUCUAGAAAACAUG,binding signal,PUM1 PUF domain R1-SGR,3.72 log2 enrichment (interaction score)
GGCUAGAACUAGUGGAUCCCCCGGCGCCCGGCGGCUCGAGCCCGGGUAAGUCUAAAUAGUCUGCAUGCCGCCGGGCGCCAUGCCUGCAGGUCGACUCUAGAAAACAUG,binding signal,PUM1 PUF domain R7-KRQ,2.89 log2 enrichment (interaction score)
same,binding signal,PUM1 PUF domain R7-HHP,2.54 log2 enrichment (interaction score)
GGCUAGAACUAGUGGAUCCCCCGGCGCCCGGCGGCUCGAGCCCGGGUAAGUGUAAGUAGUCUGCAUGCCGCCGGGCGCCAUGCCUGCAGGUCGACUCUAGAAAACAUG,binding signal,PUM1 PUF domain R3-FSG,3.59 log2 enrichment (interaction score)
GGCUAGAACUAGUGGAUCCCCCGGCGCCCGGCGGCUCGAGCCCGGGUAAGUGUUAAUAGUCUGCAUGCCGCCGGGCGCCAUGCCUGCAGGUCGACUCUAGAAAACAUG,binding signal,PUM1 PUF domain R5-GRP,0.43 log2 enrichment (interaction score)
GGCUAGAACUAGUGGAUCCCCCGGCGCCCGGCGGCUCGAGCCCGGGUAAGUGUAAAUAGUCUGCAUGCCGCCGGGCGCCAUGCCUGCAGGUCGACUCUAGAAAACAUG,binding signal,PUM1 PUF domain R5-GRP,2.96 log2 enrichment (interaction score)
same,binding signal,PUM1 PUF domain R3-CYF,5.41 log2 enrichment (interaction score)
same,binding signal,PUM1 PUF domain R8-RHP,5.42 log2 enrichment (interaction score)
GGCUAGAACUAGUGGAUCCCCCGGCGCCCGGCGGCUCGAGCCCGGGUAAGCGUAAAUAGUCUGCAUGCCGCCGGGCGCCAUGCCUGCAGGUCGACUCUAGAAAACAUG,binding signal,PUM1 PUF domain R8-RHP,5.5 log2 enrichment (interaction score)
GGCUAGAACUAGUGGAUCCCCCGGCGCCCGGCGGCUCGAGCCCGGGUAAGUAUAAAUAGUCUGCAUGCCGCCGGGCGCCAUGCCUGCAGGUCGACUCUAGAAAACAUG,binding signal,PUM1 PUF domain R7-HHP,2.33 log2 enrichment (interaction score)
